Data on 9 compounds can be found in PubChem BioAssay (EPA / NIEHS).

Assay [1] addresses Retinoic acid receptor alpha (Homo sapiens) (UniProt P10276). Description: ATG_DR5_RAR_CIS: Attagene CIS-FACTORIAL HepG2 Assay for human Retinoic Acid Receptor Alpha (RARE), DR5 submotif (AID 2282934; active means hit-call score of the fitted dose curve at least 0.9, where 1 is the maximum; inactive means score below 0.9). The following applies: HepG2 Attagene cis-factorial RARE DR5 reporter, mRNA; actives raise or lower the signal. The method in brief: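 Read-out: DR5-driven reporter transcript measured by RT-PCR, 6-FAM primer extension, HpaI digest and capillary electrophoresis. Human HepG2 liver cells carry transiently transfected cis-element reporter constructs; dosing lasts 24 h. Gain or loss of signal fitted against DMSO baseline.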

Assay [2] deals with Hepatocyte nuclear factor 3-beta (Homo sapiens) (UniProt Q9Y261). Description: ATG_FoxA2_CIS: Attagene CIS-FACTORIAL HepG2 Assay for human Forkhead box A2 (FOXA2) (AID 2282942; active means hit-call score of the fitted dose curve at least 0.9, where 1 is the maximum; inactive means score below 0.9). To be noted: HepG2 cis-reporter transcription factor activity, 24 h; actives raise or lower the signal. In short, it runs like this: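 HepG2 transiently transfected with a multiplexed cis-promoter reporter library read endogenous FOXA2 activity. After 24 h compound exposure, reporter mRNA was quantified by RT-PCR, HpaI digestion and capillary electrophoresis. Bidirectional fit against DMSO.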
Hepatocyte nuclear factor 3-beta (Homo sapiens), sequence (Q9Y261 whole entry, looked up): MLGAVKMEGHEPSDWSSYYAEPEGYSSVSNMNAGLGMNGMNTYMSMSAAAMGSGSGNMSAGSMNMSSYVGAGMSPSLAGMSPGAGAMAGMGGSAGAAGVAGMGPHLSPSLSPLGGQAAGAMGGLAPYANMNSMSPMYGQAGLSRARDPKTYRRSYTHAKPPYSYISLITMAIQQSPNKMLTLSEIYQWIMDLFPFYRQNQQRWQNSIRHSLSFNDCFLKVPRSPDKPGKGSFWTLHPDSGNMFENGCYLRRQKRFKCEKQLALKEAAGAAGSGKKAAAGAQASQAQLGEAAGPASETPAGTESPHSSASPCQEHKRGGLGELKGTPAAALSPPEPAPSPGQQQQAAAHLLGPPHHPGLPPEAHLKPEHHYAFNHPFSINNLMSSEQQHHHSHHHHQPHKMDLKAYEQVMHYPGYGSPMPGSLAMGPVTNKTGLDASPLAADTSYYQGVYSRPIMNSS

A short description of assay [3]: ATG_GRE_CIS: Attagene CIS-FACTORIAL HepG2 Assay for human Glucocorticoid Response Elements (GRE) (AID 2282947; active means hit-call score of the fitted dose curve at least 0.9, where 1 is the maximum; inactive means score below 0.9). The following applies: HepG2 GRE cis-reporter, Attagene multiplex mRNA; actives raise or lower the signal. The method in brief: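 Transiently transfected HepG2 cells carrying GRE cis-reporter units (endogenous TF activity) dosed 24 h; reporter mRNA quantified by RT-PCR, 6-FAM labelling, HpaI digestion and capillary electrophoresis. Bidirectional fit versus DMSO baseline.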

Assay [4] in a line: ATG_PBREM_CIS: Attagene CIS-FACTORIAL HepG2 Assay for human Phenobarbital-responsive Enhancer Module (PBREM) (AID 2282955; active means hit-call score of the fitted dose curve at least 0.9, where 1 is the maximum; inactive means score below 0.9). The following applies: HepG2 PBREM cis-reporter, Attagene multiplexed transcription; actives raise or lower the signal. The method in brief:
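HepG2 cells transiently transfected with multiple cis-regulated reporter units measure endogenous transcription factor activity; 24 h compound exposure. Reporter mRNA quantified by RT-PCR, fluorescent labelling, HpaI digestion and capillary electrophoresis; bidirectional fit versus DMSO.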

Assay [5] in a line: ATG_SREBP_CIS: Attagene CIS-FACTORIAL HepG2 Assay for human Sterol Regulatory Element Binding (SREBP) (AID 2282962; active means hit-call score of the fitted dose curve at least 0.9, where 1 is the maximum; inactive means score below 0.9). To be noted: HepG2 Attagene cis-factorial SREBP reporter, mRNA; actives raise or lower the signal. In short, it runs like this: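 Twenty-four hours after chemical dosing of transfected HepG2 cultures, reporter RNA was converted to cDNA, amplified, end-labelled with 6-FAM and resolved by capillary electrophoresis. Responses were fitted relative to DMSO.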

In assay [6] the target is Hepatocyte nuclear factor 4-alpha (Homo sapiens) (UniProt P41235). Description: ATG_HNF4a_TRANS: Attagene TRANS-FACTORIAL HepG2 Assay for human Hepatocyte Nuclear Factor 4 alpha (HNF4a) (AID 2282982). The following applies: HepG2 HNF4a transactivation reporter, mRNA readout. In short, it runs like this:
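HepG2 cells transiently transfected with HNF4a-Gal4 chimera and GAL4-UAS reporter units, dosed for 24 h. Reporter mRNA measured by RT-PCR, fluorescent primer extension and capillary electrophoresis; gain-of-signal fitted relative to DMSO.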

Assay [7] in a line: ATG_M_32_TRANS: Attagene TRANS-FACTORIAL HepG2 Assay for M32 Transcription Factor (Internal Marker) (AID 2282984).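 Further: transcript level of a background control reporter unit measured by RT-PCR and capillary electrophoresis.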 The following applies: HepG2 Attagene TRANS M32 internal marker reporter. In short, it runs like this:
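HepG2 cells transiently transfected with GAL4-UAS reporter units, dosed for 24 hours. Reporter mRNA quantified by RT-PCR, 6-FAM labelling, HpaI digestion and capillary electrophoresis; internal-marker signal fitted upward relative to DMSO.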

The nature of assay [8]: ATG_NFI_CIS: Attagene CIS-FACTORIAL HepG2 Assay for human Nuclear Factor I (NFI) (AID 2282989; active means hit-call score of the fitted dose curve at least 0.9, where 1 is the maximum; inactive means score below 0.9). The following applies: HepG2 cis-regulatory reporter, NFI response element transcription; actives raise or lower the signal. The method in brief: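 Reporter transcription driven by endogenous transcription factors in HepG2 cells; 24 h treatment. Quantitation by labelled RT-PCR fragments on capillary electrophoresis, gain- or loss-of-signal relative to DMSO.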

Assay [9] can be described thus: ATG_NF_kB_CIS: Attagene CIS-FACTORIAL HepG2 Assay for human Nuclear Factor Kappa B (NF-kB) (AID 2282991; active means hit-call score of the fitted dose curve at least 0.9, where 1 is the maximum; inactive means score below 0.9). The following applies: HepG2 Attagene cis-factorial NF-kB reporter mRNA; actives raise or lower the signal. The method in brief:
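HepG2 cells transfected with cis-promoter-driven reporter units, so endogenous transcription factor activity is measured. Reporter mRNA quantified 24 h after dosing by RT-PCR and capillary electrophoresis, with bidirectional fitting against DMSO.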

The target in assay [10] is human Peroxisome Proliferator-activated Receptor alpha (PPARa), PPARA (gene 5465) (UniProt Q07869). Nature of the assay: ATG_PPARa_TRANS: Attagene TRANS-FACTORIAL HepG2 Assay for human Peroxisome Proliferator-activated Receptor alpha (PPARa) (AID 2283001).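 On AC50: potency for gain of reporter signal over DMSO so agonist or activator.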 The method in brief:
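HepG2 cells transiently transfected with multiplexed GAL4-UAS reporters driven by exogenous chimeric NR-Gal4 proteins; reporter mRNA measured after 24 h dosing. Read-out by RT-PCR, 6-FAM labelling, HpaI digestion and capillary electrophoresis; gain of signal versus DMSO.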

Assay [11] deals with human Retinoid X Receptor beta (RXRb), RXRB (gene 6257) (UniProt P28702). Description: ATG_RXRb_TRANS: Attagene TRANS-FACTORIAL HepG2 Assay for human Retinoid X Receptor beta (RXRb) (AID 2283013). In short, it runs like this: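 Transfect HepG2 with GAL4-UAS multi-reporter constructs (chimeric NR-Gal4, TRANS format); dose compound 24 h; isolate RNA, RT-PCR, FAM primer extension, HpaI digest; quantify by capillary electrophoresis; positive direction vs DMSO.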
human Retinoid X Receptor beta (RXRb), RXRB (gene 6257), sequence (P28702 whole entry, looked up, the tested form may be a part): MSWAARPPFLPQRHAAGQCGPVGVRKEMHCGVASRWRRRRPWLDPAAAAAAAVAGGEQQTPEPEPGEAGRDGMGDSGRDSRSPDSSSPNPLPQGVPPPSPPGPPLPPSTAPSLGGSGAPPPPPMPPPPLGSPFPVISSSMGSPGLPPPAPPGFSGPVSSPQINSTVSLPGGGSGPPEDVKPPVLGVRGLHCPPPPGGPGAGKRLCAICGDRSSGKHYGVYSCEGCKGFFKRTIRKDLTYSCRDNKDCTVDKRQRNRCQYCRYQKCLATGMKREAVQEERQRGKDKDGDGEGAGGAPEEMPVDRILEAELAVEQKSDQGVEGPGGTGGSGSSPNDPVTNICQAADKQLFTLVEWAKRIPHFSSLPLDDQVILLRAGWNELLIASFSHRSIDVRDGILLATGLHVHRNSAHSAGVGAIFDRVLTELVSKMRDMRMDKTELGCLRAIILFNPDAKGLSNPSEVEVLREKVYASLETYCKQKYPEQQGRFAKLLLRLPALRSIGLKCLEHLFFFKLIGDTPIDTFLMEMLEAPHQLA

Assay [12] can be described thus: TOX21_p53_BLA_p2_viability: Viability Assessment in the Tox21 HCT-116 p53 Agonism Beta-lactamase Assay, Phase 2 (AID 2283591).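 Further: compound exposure lasted 16 h at 37 °C; actives lower the ATP signal meaning cytotoxicity.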 The method in brief: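 HCT116 p53-bla cells, 4000/well, dosed after 5 h plating (217-fold dilution of DMSO stocks) and incubated 16 h at 37C. Viability taken as cellular ATP by CellTiter-Glo luminescence after 30 min RT; signal loss marks cytotoxicity.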

Assay [13] has as its target Cellular tumor antigen p53 (Homo sapiens) (UniProt P04637). Nature of the assay: TOX21_p53_BLA_p2_ratio: Tox21 HCT-116 p53 Agonism Beta-lactamase Assay, Ratio, Phase 2 (AID 2283592). In short, it runs like this:
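Human colon HCT116 cells with an inducible p53 beta-lactamase reporter are exposed to test chemicals for 16 h at 37C. Reporter induction is read as the 460/530 nm emission ratio after CCF4-AM loading, normalized to DMSO.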

A short description of assay [14]: TOX21_p53_BLA_p3_viability: Viability Assessment in the Tox21 HCT-116 p53 Agonism Beta-lactamase Assay, Phase 3 (AID 2283593).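 Further: cells exposed to compound for 16 h before reading.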 The method in brief:
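HCT116 cells, 4000/well, dosed 5 h after plating by pin transfer (217-fold dilution from DMSO stock) and incubated 16 h at 37C, 5% CO2. Viability read as ATP luminescence with CellTiter-Glo after 30 min at room temperature.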

Assay [15] addresses Cellular tumor antigen p53 (Homo sapiens) (UniProt P04637). Nature of the assay: TOX21_p53_BLA_p3_ratio: Tox21 HCT-116 p53 Agonism Beta-lactamase Assay, Ratio, Phase 3 (AID 2283596). The method in brief: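 HCT116 p53-bla cells (4000/well) given compound in DMSO (217-fold dilution) after 5 h, incubated 16 h at 37C. CCF4-AM substrate 2 h at room temperature; 460/530 nm emission ratio, gain fitted against DMSO.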

The target is the same in assay [16]. Nature of the assay: TOX21_p53_BLA_p5_ratio: Tox21 HCT-116 p53 Agonism Beta-lactamase Assay, Ratio, Phase 5 (AID 2283599). The method in brief:
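HCT-116 p53-bla cells (4000/well) plated 5 h, dosed with compound (217-fold DMSO dilution) for 16 h at 37 C; CCF4-AM substrate 2 h at room temperature. Activity is the 460/530 nm emission ratio (405 nm excitation), fitted in gain-of-signal direction versus DMSO.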

Assay [17] in a line: TOX21_p53_BLA_p5_viability: Viability Assessment in the Tox21 HCT-116 p53 Agonism Beta-lactamase Assay, Phase 5 (AID 2283600). In short, it runs like this:
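Seeded cells (4000/well) settle 5 h before compound addition. Plates then incubate 16 h at 37C, receive FRET substrate for 2 h, and finally CellTiter-Glo, with luminescence measured after a 30 min room-temperature incubation.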

The target in assay [18] is Cellular tumor antigen p53 (Homo sapiens) (UniProt P04637). Nature of the assay: TOX21_p53_BLA_p4_ratio: Tox21 HCT-116 p53 Agonism Beta-lactamase Assay, Ratio, Phase 4 (AID 2283601). The method in brief: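 HCT-116 p53 beta-lactamase reporter cells (4000/well) preincubated 5 h, then compound (217-fold dilution of DMSO stock) for 16 h at 37C. CCF4-AM substrate added 2 h at room temperature; 460/530 nm emission ratio fitted upward versus DMSO.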
Cellular tumor antigen p53 (Homo sapiens), sequence (P04637 whole entry, looked up): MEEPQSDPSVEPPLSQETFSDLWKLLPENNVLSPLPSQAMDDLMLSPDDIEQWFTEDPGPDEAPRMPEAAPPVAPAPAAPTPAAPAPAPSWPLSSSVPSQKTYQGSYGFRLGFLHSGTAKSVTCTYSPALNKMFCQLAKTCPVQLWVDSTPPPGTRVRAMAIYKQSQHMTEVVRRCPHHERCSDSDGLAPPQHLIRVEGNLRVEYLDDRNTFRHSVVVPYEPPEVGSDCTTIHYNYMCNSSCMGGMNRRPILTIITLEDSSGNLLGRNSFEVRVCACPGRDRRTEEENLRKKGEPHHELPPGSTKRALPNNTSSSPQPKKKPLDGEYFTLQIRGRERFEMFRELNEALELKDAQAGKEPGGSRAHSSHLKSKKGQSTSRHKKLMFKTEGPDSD

Assay [19] can be described thus: ATG_FoxO_CIS: Attagene CIS-FACTORIAL HepG2 Assay for human Forkhead box O (FoxO) (AID 2282943; active means hit-call score of the fitted dose curve at least 0.9, where 1 is the maximum; inactive means score below 0.9). To be noted: HepG2 Attagene cis-reporter, FoxO element, mRNA; actives raise or lower the signal. The method in brief: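 Read-out: fluorescence of 6-FAM-labelled reporter cDNA fragments resolved by capillary electrophoresis. Transiently transfected HepG2 cells were dosed for 24 h; activity fitted in both directions relative to DMSO controls.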

The nature of assay [20]: ATG_RORE_CIS: Attagene CIS-FACTORIAL HepG2 Assay for human RAR-related Orphan Receptor Element (RORE) (AID 2282959; active means hit-call score of the fitted dose curve at least 0.9, where 1 is the maximum; inactive means score below 0.9). To be noted: HepG2 Attagene cis-factorial RORE reporter, mRNA; actives raise or lower the signal. The method in brief: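 HepG2 cells carrying transiently transfected cis-regulated reporter units; RORE-driven reporter mRNA quantified 24 h post-dosing by RT-PCR, 6-FAM primer extension, HpaI digestion and capillary electrophoresis. Bidirectional fit versus DMSO.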

Records with an inconclusive call do not appear. Calls of active or inactive are those of the source. How the source made its calls, unless noted: active means hit-call score of the fitted dose curve at least 0.9, where 1 is the maximum; inconclusive means response in the unintended direction; inactive means score below 0.9.

human Peroxisome Proliferator-activated Receptor alpha (PPARa), PPARA (gene 5465), sequence (Q07869 whole entry, looked up, the tested form may be a part): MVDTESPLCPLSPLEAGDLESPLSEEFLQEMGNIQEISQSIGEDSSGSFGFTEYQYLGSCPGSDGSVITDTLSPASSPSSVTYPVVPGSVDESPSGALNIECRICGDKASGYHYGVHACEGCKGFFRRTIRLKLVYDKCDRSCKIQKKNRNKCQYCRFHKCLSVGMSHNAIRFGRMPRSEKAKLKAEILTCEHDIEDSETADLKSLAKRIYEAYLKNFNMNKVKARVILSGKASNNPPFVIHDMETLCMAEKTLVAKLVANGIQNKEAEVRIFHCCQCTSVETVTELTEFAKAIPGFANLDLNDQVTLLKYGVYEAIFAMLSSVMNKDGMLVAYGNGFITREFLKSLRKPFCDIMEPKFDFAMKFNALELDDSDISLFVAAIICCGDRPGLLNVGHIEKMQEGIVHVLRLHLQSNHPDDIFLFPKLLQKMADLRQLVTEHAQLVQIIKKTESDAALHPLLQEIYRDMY
Hepatocyte nuclear factor 4-alpha (Homo sapiens), sequence (P41235 whole entry, looked up, the tested form may be a part): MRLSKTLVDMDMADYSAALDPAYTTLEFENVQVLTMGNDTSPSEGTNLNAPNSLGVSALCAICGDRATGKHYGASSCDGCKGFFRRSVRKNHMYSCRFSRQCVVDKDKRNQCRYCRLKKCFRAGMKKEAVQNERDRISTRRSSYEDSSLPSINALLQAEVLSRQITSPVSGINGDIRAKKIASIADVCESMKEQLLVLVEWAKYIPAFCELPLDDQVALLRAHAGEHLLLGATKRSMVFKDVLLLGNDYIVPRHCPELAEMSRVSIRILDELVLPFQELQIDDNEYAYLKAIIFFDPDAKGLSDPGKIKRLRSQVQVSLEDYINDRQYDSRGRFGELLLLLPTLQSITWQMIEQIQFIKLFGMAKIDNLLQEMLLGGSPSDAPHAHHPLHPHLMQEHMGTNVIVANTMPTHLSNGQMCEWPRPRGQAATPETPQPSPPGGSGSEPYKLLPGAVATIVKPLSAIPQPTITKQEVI
Retinoic acid receptor alpha (Homo sapiens), sequence (P10276 whole entry, looked up): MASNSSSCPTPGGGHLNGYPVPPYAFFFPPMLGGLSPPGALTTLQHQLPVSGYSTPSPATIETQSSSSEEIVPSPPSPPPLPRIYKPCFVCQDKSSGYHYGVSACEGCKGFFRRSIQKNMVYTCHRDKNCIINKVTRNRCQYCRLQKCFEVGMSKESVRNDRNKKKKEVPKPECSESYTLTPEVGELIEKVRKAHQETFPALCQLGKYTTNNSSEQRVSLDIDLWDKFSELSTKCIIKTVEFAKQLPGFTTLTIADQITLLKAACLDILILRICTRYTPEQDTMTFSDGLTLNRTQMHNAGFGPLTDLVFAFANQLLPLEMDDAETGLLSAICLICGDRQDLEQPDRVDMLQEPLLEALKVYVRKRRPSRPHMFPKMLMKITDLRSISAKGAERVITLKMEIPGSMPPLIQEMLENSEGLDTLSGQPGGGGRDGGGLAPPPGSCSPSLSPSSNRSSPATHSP

In general, AC50 refers to the midpoint of the concentration-response curve, whichever way the signal moves. Turning to `O=C(CC(C(=O)OC1CCCCC1)S(=O)(=O)O)OC1CCCCC1` (stereo unspecified), the call in [1], in assay [2], in assay [3], in assay [4], in [5] and in [6] was inactive. The outcome in assay [7], in assay [8], in assay [9], in assay [11], in assay [12] and in assay [13] was inactive. For the same compound, the compound was called inactive in [14], in assay [15], in assay [16], in assay [17] and in [18]. Also, the AC50 in assay [10] was 35.1 µM (active).
`NC(N)=Nc1nc(CSCCC(N)=NS(N)(=O)=O)cs1`: the compound was called inactive in assay [1], in [2], in assay [19], in assay [3], in assay [7] and in [10]. For the same compound, the compound was called inactive in assay [11], in [12], in assay [13], in assay [14], in assay [15] and in assay [16]. Besides, the call in assay [17] and in assay [18] was inactive.
Turning to `O=C(O)/C=C/C(=O)O`, the compound was called inactive in assay [19], in [3], in assay [4], in assay [5], in [7] and in assay [8]. For the same compound, the result in assay [9] and in assay [10] was inactive.
For `C=CN1CCCCCC1=O`, the compound was called inactive in [2], in assay [3], in assay [20], in assay [5], in assay [8] and in [10]. Besides, the call in assay [11], in assay [12], in [13], in assay [14], in assay [15] and in assay [16] was inactive. Besides, in assay [18], the result was inactive.
Take `c1ccc(CNc2ncnc3nc[nH]c23)cc1`: the result in [1], in [3], in assay [4], in assay [20], in [5] and in assay [6] was inactive. For the same compound, the call in [8], in assay [9], in assay [10], in assay [14] and in assay [17] was inactive.
In the case of `CC1(C)S[C@@H]2[C@H](NC(=O)[C@H](N)c3ccccc3)C(=O)N2[C@H]1C(=O)O`, the call in assay [2], in [19], in assay [3], in [5], in [6] and in assay [8] was inactive. Further, the compound was classed as inactive in assay [10], in assay [12], in assay [13], in [14], in [15] and in [16]. In addition, the result in assay [17] and in assay [18] was inactive.
On to `N#CCN(CC#N)CCN(CC#N)CC#N`, for which the outcome in assay [2], in assay [19], in assay [3], in assay [4], in assay [20] and in [5] was inactive. Also, the outcome in [6], in assay [7], in [8], in [9], in assay [11] and in assay [14] was inactive. In [17], the compound was called inactive.
As to `CC(=O)O[C@]1(C(C)=O)CC[C@H]2[C@@H]3C=C(C)C4=CC(=O)CC[C@]4(C)[C@H]3CC[C@@]21C`, the result in assay [12], in assay [13], in assay [14], in [15], in [16] and in assay [17] was inactive. Further, in assay [18], the result was inactive.
Regarding `C/C=C(\C)C(=O)OCC/C=C\CC`, the result in assay [1], in [3], in assay [4], in [5], in assay [7] and in [8] was inactive. For the same compound, the compound was classed as inactive in assay [9], in [11], in [12], in assay [13], in assay [15] and in assay [17]. Also, the result in assay [18] was inactive.
